# Assay results reported in paper PMC12615815.
# Columns and labels:
# Assay in all cases: cross-link between two proteins; cross-linking mass spectrometry
# [1] = target: Large ribosomal subunit protein bL25 (UniProt P68919)
# [2] = target: Large ribosomal subunit protein uL23 (UniProt P0ADZ0)
# [3] = target: Small ribosomal subunit protein bS1 (UniProt P0AG67)
# [4] = target: Small ribosomal subunit protein uS14 (UniProt P0AG59)
substance,measurement,setting,value
"Large ribosomal subunit protein uL16, P0ADY7",listed as a hit,[1],yes
"Large ribosomal subunit protein bL9, P0A7R1",listed as a hit,[1],yes
"Large ribosomal subunit protein uL29, P0A7M6",listed as a hit,[2],yes
"Small ribosomal subunit protein bS18, P0A7T7",listed as a hit,[3],yes
"Large ribosomal subunit protein bL31, P0A7M9",listed as a hit,[4],yes
"Small ribosomal subunit protein uS3, P0A7V3",listed as a hit,[4],yes
